This is a sample that favours compounds with a hit; in the whole collection about 10% have one here.
Sfp inh: inhibitors of Bacillus subtilis Sfp phosphopantetheinyl transferase; Potency, µM, hits mostly inhibitors; Biochemical Sfp PPTase activity, qHTS; AID 1490; Q9F4F7; hit rate 3.5% among 310,000;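 further: the enzyme is Sfp with the accession as filed and its product quenches rhodamine fluorescence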
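Compounds were incubated with enzyme (final 15 nM) for 15 min at room temperature before substrate addition started the reaction. Fluorescence at 525 nm excitation, 598 nm emission was recorded immediately and after 30 minutes.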
MmCpn inh: inhibitors of Methanococcus maripaludis chaperonin TRiC (MmCpn) | purified Mm-Cpn ATPase, ADP Transcreener TR-FRET | Potency, µM (series often up to 76.9 µM), hits mostly inhibitors | hit rate 0.031% among 330,000 | AID 504842; further: nearly all actives have a fitted effect of over 80% in size
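Quantitative HTS used 25 nM Mm-CPN and 10 uM ATP in magnesium/KCl Tris buffer, pH 7.4, with 1 mM DTT. Hydrolysis ran 30 min at 37°C; ADP was read by HTRF.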
VDR inhibitor: inhibitors of human vitamin D receptor. VDR-SRC2-3 peptide fluorescence polarization, 2 h. Potency, µM, hits mostly inhibitors. hit rate 0.93% among 400,000. AID 504847
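After 23 nl compound addition and a short centrifugation, plates sat for 2 hours at ambient temperature; polarization of fluorescence then indicated loss of VDR binding to peptide SRC2-3.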
PLK1 PBD block: blocks phosphopeptide binding to human PLK1 polo-box domain; AID 720504; hit rate 2.8% among 360,000; Plk1 PBD binding of FITC phosphopeptide, fluorescence polarization; Potency, µM, usual class: inhibitors; further: series mostly up to about 57 µM; nearly all actives have a fitted effect of over 65% in size
Target sequence (P53350 whole entry, looked up, the tested form may be a part): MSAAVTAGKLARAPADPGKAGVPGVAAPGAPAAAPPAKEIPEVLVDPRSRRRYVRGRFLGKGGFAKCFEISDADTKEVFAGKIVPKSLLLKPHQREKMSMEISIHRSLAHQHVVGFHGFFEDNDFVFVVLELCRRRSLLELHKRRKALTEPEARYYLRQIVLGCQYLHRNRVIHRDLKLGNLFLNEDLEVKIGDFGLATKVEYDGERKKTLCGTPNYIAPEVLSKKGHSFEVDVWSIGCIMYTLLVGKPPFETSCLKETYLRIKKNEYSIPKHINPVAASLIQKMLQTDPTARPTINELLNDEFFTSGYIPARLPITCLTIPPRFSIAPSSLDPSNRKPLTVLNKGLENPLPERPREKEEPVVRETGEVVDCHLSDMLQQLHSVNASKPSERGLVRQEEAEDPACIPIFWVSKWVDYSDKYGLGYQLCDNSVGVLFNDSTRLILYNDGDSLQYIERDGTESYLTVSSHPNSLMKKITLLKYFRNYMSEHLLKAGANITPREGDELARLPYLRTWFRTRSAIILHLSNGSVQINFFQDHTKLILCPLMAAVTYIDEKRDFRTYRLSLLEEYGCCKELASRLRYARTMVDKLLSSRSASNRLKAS
G9a block: G9a (human) methyltransferase inhibition; hit rate 8.8% among 350,000; Potency, µM (doses to about 102 µM), most hits filed as inhibitors; AID 504332; Q96KQ7; G9a H3K9 monomethylation, AlphaScreen, 2 h; further: nearly all actives have a fitted effect of over 75% in size
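AlphaScreen detection with an anti-monomethyl H3K9 antibody quantified product after a 2 h room-temperature reaction containing 500 nM biotinylated H3K9 peptide, 20 µM SAM and 20 nM enzyme, which had been preincubated 15 min with compound.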
CCT modulator: cytosolic chaperonin activity modulation; AID 651819; activity change, % (no concentration beside the values), hits read low; purified chaperonin ATPase assay, HTRF ADP detection, 30 min; hit rate 0.3% among 360,000; in the data active means activity change below about -30%
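Enzyme 40 or 20 nM (batch-dependent) in Tris pH 7.4/KCl/MgCl2/DTT; cpd 76 uM single point; ATP 10 uM; 30 min 37 °C; Transcreener ADP HTRF detection, 30 min RT; ratio 665/615.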
VDR inh confirm: confirmation of human vitamin D receptor inhibitors; shares compounds with VDR inhibitor; VDR-coactivator inhibition assay, qHTS confirmation; Potency, µM, hits mostly inhibitors; hit rate 89% among 840; AID 602199
VDR FP: VDR (human) coactivator binding inhibition, fluorescein polarization; shares compounds with VDR inhibitor; VDR-coactivator binding, fluorescein fluorescence polarization; Potency, µM (series often up to 57.1 µM), usual class: inhibitors; hit rate 48% among 840; AID 602200
VDR bla: inhibits human VDR in beta-lactamase reporter cells; Potency, µM (top dose mostly 46.1 µM), most hits filed as inhibitors; shares compounds with VDR inhibitor; VDR beta-lactamase reporter cells, FRET ratio; cells co-treated with VDR agonist LG190178; hit rate 23% among 840; AID 602202
VDR cytotox: cell toxicity, VDR inhibitor hit counter-screen; shares compounds with VDR inhibitor; cytotoxicity counter-screen, cell viability, qHTS; Potency, µM (highest dose often 48.3 µM), most hits filed as cytotoxic; hit rate 18% among 840; further: nearly all actives have a fitted effect of over 75% in size
Hits are given with their value; . = inactive; ? = inconclusive; / = not tested or not shown; [ ] = remark or other dose. Unless noted, the call rests on the fitted dose curve; in most records, active means well fitted curve in the direction sought with a large enough effect; inconclusive means small, poorly fitted or top-dose-only effect, or another doubt; inactive means no such curve, though single readings can be large; an effect the other way counts as inactive or inconclusive.

SMILES	Sfp inh	MmCpn inh	VDR inhibitor	PLK1 PBD block	G9a block	CCT modulator	VDR inh confirm	VDR FP	VDR bla	VDR cytotox
Oc1ccc2c(c1)c1c3n2CCNC3CCC1 (stereo not given)	.	.	.	.	?	.	/	/	/	/
COCCn1c(SCc2nc3ccccc3c(=O)[nH]2)nc2ccccc2c1=O	.	.	.	.	.	.	/	/	/	/
Cc1ccccc1N1C(=O)c2sc3nc4c(c(=O)n3c2C1=O)CCC4	22µM	.	?	8.4µM	8.9µM	.	20	25µM	?	.
CCCCS(=O)(=O)c1sc2nc(C)cc(C)c2c1N	.	.	.	.	?	.	/	/	/	/
CCCC(=O)OCCNc1cc(Sc2nccn2C)c2nonc2c1[N+](=O)[O-]	35µM	.	50µM	2.4µM	28µM	.	8.4	?	16µM	21µM
Cc1cccc(NC(=O)CSc2ncnc3sc(C)cc23)c1	.	.	.	.	.	.	/	/	/	/
Cn1ccc2cc(S(=O)(=O)N3CCCN(C(=O)Nc4ccccc4Br)CC3)ccc21	/	/	.	/	.	/	/	/	/	/
O=[N+]([O-])c1cccc(N=Nc2ccc(O)cc2O)c1	/	/	.	.	/	.	/	/	/	/
CC1(C)CC(=O)C(C(C2=C(O)CC(C)(C)CC2=O)c2ccc(O)c([N+](=O)[O-])c2)=C(O)C1	20µM	.	79µM	4.7µM	35µM	.	9.5	?	.	.
FC(F)(F)C(F)(F)C(F)(F)C(F)(F)C(F)(F)C(F)(F)C(F)(F)C(F)(F)Br	.	/	.	/	.	/	/	/	/	/
O=C(c1ccc2c(c1)N(Cc1c(F)cccc1Cl)C(=O)c1ccccc1S2)N1CCOCC1	/	/	.	/	.	/	/	/	/	/
O=C(COc1ccccc1)NCCc1csc(-c2ccc(Cl)cc2)n1	/	/	.	/	.	/	/	/	/	/
O=[N+]([O-])c1c(NCCCO)cc(Sc2nc3ccccc3s2)c2nonc12	.	.	16µM	0.95µM	?	.	6	?	?	?
CC1=C(c2ccc(C(C)C)cc2)S(=O)(=O)NC1=NCc1ccc(OC(C)C)cc1	/	/	.	/	.	/	/	/	/	/
Cc1ccccc1OCCCN1C(=O)C(=O)c2cccc(C)c21	.	.	32µM	?	?	.	?	11µM	.	.
CC(=O)Nc1cccc(-c2csc(N)n2)c1	.	.	.	.	?	.	/	/	/	/
Oc1cc2c(cc1C(c1ccc(Cl)c(Cl)c1)N1CCCC1)OCO2 (stereo not given)	?	.	?	1.2µM	1.4µM	.	3.5	3.5µM	?	.
O=C(c1cnc(N2CCCCC2)c2ccccc12)N1CCN(c2ccc(F)cc2)CC1	/	/	.	/	.	/	/	/	/	/
CCN(CC)c1ccc(C2C(C(=O)Nc3ccccc3C)=C(C)Nc3ncnn32)cc1 (stereo not given)	/	/	.	/	.	/	/	/	/	/
CC(C)c1nnc(NC(=O)CCS(=O)(=O)c2nc(-c3cccs3)cc(C(F)(F)F)n2)s1	.	.	22µM	?	1.8µM	.	9.5	?	?	?
CCO/C(=C/c1sc2ccc(OC)cc2[n+]1CCCS(=O)(=O)[O-])CC	?	.	.	.	.	.	/	/	/	/
CNc1ccc(Br)cc(C(=O)/C=C/c2cccc(Cl)c2Cl)c1=O	22µM	.	?	?	28µM	.	8.9	.	23µM	.
COc1ccc(Cl)cc1NC(=O)CCS(=O)(=O)c1nc(-c2cccs2)cc(C(F)(F)F)n1	/	/	20µM	/	.	/	5	3.5µM	18µM	?
CC(=O)C1=C(c2ccc(Br)cc2)C(=O)c2ccccc2C1=O	.	.	25µM	.	35µM	.	5	7.9µM	2.9µM	8.4µM
CCCOc1ccccc1/C=C1/C(=O)ON=C1C	56µM	.	25µM	3µM	.	.	13	?	.	.
SMILES	Sfp inh	MmCpn inh	VDR inhibitor	PLK1 PBD block	G9a block	CCT modulator	VDR inh confirm	VDR FP	VDR bla	VDR cytotox
O=C(c1ccco1)N1CCC2(CC1)CCN(C(c1ccccc1)c1ccccc1)CC2	.	/	?	/	.[12.7 µM]	/	/	/	/	/
COc1cccc(C(=O)/C=C/c2ccc(OCC#N)c(OC)c2)c1	.	.	50µM	.	.	.	27	14µM	?	?
CCCOc1cccc(C2c3c(oc4ccc(F)cc4c3=O)C(=O)N2CCc2ccc(OC)cc2)c1 (stereo not given)	/	/	.	/	.	/	/	/	/	/
CC(C)(C)c1ccc(OCC(=O)NC(Cc2c[nH]c3ccccc23)C(=O)O)cc1 (stereo not given)	/	/	.	/	?	/	/	/	/	/
O=[N+]([O-])c1ccc(Nc2ccc(F)cc2)cc1	.	.	.	.	.	.	/	/	/	/
OCCN(Cc1ccccc1)Cc1cccc(Cl)c1Cl	?	.	.	.	?	.	/	/	/	/
Cc1ccc(C(=O)c2coc3c2C(=O)C(=O)c2ccccc2-3)cc1	45µM	.	7.1µM	?	40µM	.	4.7	?	.	?
Cc1ccc(/C=C/C(=O)c2nc3ccccc3[nH]2)cc1	.	.	?	.	.	.	?	?	?	.
O=C(CCS(=O)(=O)c1nc(-c2ccc3c(c2)OCO3)cc(C(F)(F)F)n1)Nc1ccc(Br)cc1	/	/	13µM	/	.	/	3.2	3.5µM	23µM	?
Cc1cccc(NC(=O)CSc2nc(=O)n(CCN3CCOCC3)c3c2CCC3)c1C	/	/	.	/	.	/	/	/	/	/
COC(=O)c1oc(-c2ccc(Cl)cc2)nc1C	.	.	.	.	.	.	/	/	/	/
CC1Cc2ccccc2N1C(=O)COC(=O)CCc1nc2ccccc2c(=O)[nH]1 (stereo not given)	.	.	?	4.2µM	.	.	/	/	/	/
Cc1cccc2c1N(CCCOc1ccccc1)C(=O)C2=O	.	.	50µM	?	71µM	.	19	?	.	.
COc1cccc(N2C(=O)C3CCCN3C2c2cccs2)c1 (stereo not given)	.	.	.	.	.	.	/	/	/	/
CC(=O)Oc1cccc(/C=c2\sc3nc(-c4ccco4)nn3c2=O)c1	.	.	?	?	?	.	11	?	.	.
CCC(=O)OCCNc1cc(Sc2nc3ccccc3s2)c2nonc2c1[N+](=O)[O-]	4µM	.	8.9µM	1.9µM	2µM	.	6.7	3.2µM	16µM	?
COc1ccccc1NS(=O)(=O)c1cc(N)ccc1N1CCOCC1	/	.	79µM	.	/	.	21	20µM	.	.

High-throughput results deposited in PubChem BioAssay by National Center for Advancing Translational Sciences (NCATS).
